Columns and labels:
Assay in all cases: PBM binding z-score (relative to random genomic background probes); higher = stronger binding; sequences stand for … in GC…GCGATTGACAGCGTAGAATGAAGG
[1] = test system: FXR:RXRa (NR concentration 270 nM, RXRa partner concentration 90 nM)
In short: (§1)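 Scanned fluorescence from custom Agilent 4×180K protein-binding microarrays was regression-normalized. Binding z-scores use random background probes as reference. Ligand-free nuclear receptor dimers were incubated on the arrays for 1 h and detected with antibodies against each partner (one per run).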

[2] = test system: LXRa:RXRa (NR concentration 270 nM, RXRa partner concentration 90 nM)
In short: as §1

[3] = test system: LXRa homodimer (NR concentration 270 nM)
In short: as §1

[4] = test system: LXRb:RXRa (NR concentration 270 nM, RXRa partner concentration 90 nM)
In short: as §1

[5] = test system: LXRb homodimer (NR concentration 270 nM)
In short: as §1

[6] = test system: PPARa:RXRa (NR concentration 270 nM, RXRa partner concentration 90 nM)
In short: as §1

[7] = test system: PPARg:RXRa (NR concentration 180 nM, RXRa partner concentration 90 nM)
In short: as §1

[8] = test system: PPARg:RXRa 270nM:90nM, anti-RXR (NR concentration 270 nM, RXRa partner concentration 90 nM)
In short: as §1

[9] = test system: PPARg:RXRa 30nM:10nM, anti-RXR (NR concentration 30 nM, RXRa partner concentration 10 nM)
In short: as §1

[10] = test system: PPARg:RXRa 90nM:30nM, anti-RXR (NR concentration 90 nM, RXRa partner concentration 30 nM)
In short: as §1

[11] = test system: PPARg:RXRa DBDmut IVT, anti-RXR (DBD mutation: RXRa K156A/R161A, NR concentration 270 nM, RXRa partner concentration 90 nM)
In short: as §1

[12] = test system: PPARg:RXRa IVT, anti-PPARg (NR concentration 270 nM, RXRa partner concentration 90 nM)
In short: as §1

[13] = test system: PPARg DBDmut:RXRa IVT, anti-PPARg (DBD mutation: PPARg1 K132A/R137A, NR concentration 270 nM, RXRa partner concentration 90 nM)
In short: as §1

[14] = test system: PPARg DBDmut IVT, anti-PPARg (DBD mutation: PPARg1 K132A/R137A, NR concentration 270 nM)
In short: as §1

[15] = test system: PPARg homodimer (NR concentration 180 nM)
In short: as §1

[16] = test system: PXR:RXRa (NR concentration 270 nM, RXRa partner concentration 90 nM)
In short: as §1

[17] = test system: PXR homodimer (NR concentration 270 nM)
In short: as §1

[18] = test system: RARa:RXR (NR concentration 270 nM, RXRa partner concentration 90 nM)
In short: as §1

[19] = test system: RARa homodimer (NR concentration 270 nM)
In short: as §1

[20] = test system: RARb:RXRa (NR concentration 270 nM, RXRa partner concentration 90 nM)
In short: as §1

Sequence	PBM binding z-score [1]	PBM binding z-score [2]	PBM binding z-score [3]	PBM binding z-score [4]	PBM binding z-score [5]	PBM binding z-score [6]	PBM binding z-score [7]	PBM binding z-score [8]	PBM binding z-score [9]	PBM binding z-score [10]	PBM binding z-score [11]	PBM binding z-score [12]	PBM binding z-score [13]	PBM binding z-score [14]	PBM binding z-score [15]	PBM binding z-score [16]	PBM binding z-score [17]	PBM binding z-score [18]	PBM binding z-score [19]	PBM binding z-score [20]
CGTCAAAGTTCAACCAAGGTAACGTAAAGCACGC	7.34	6.27	4.15	4.07	1.7	5.02	5.31	5.53	2.39	4.77	0.703	2.22	0.566	0.664	3.1	5.55	4.15	4.39	1.73	5.25
ATATGTAGGTTAAGGGGCATTCAGGTTGGTTCGC	1.42	2	1.15	2.75	1.48	5.25	9.21	8.26	8.39	9.63	7.2	7.11	2.3	1.88	2.29	2.12	1.83	1.92	1.47	1.78
ACAGACAGGTGAGTGGAGGTAACTCAGCTGGACG	0.578	0.206	-0.47	-0.13	-0.275	0.431	0.557	-0.0456	-0.0591	0.000165	0.56	1.09	-0.327	-0.467	0.425	0.121	-0.151	0.729	-0.053	0.617
GATACAGGGTCAGTTAGAGGCCAGAGTATGGAAA	4.02	2.54	0.247	2.39	0.0768	3.64	2.24	2.27	0.448	1.45	1.02	1.82	0.545	0.433	2.89	2.85	1.17	3.86	0.673	3.77
CCTTCCGGGTCACTGACAGGTTATAGCATTTGGA	4.43	3.92	0.31	3.22	0.12	5.01	4.96	5.08	1.75	3.7	3.69	5.08	0.702	-0.286	2.37	3.71	0.125	4.23	0.725	3.78
CCGACTGCGGCAAAGGTTACCATACTCAGTACGA	0.819	1.26	0.087	1.73	-0.464	2.59	2.8	4.2	2.28	4.38	0.233	0.732	0.0182	0.245	0.843	1.61	-0.16	2.57	0.118	1.82
TCTTGTAGAGCAACAGGAGGTTAAGAAAGATCGA	0.207	0.661	-0.177	0.486	-0.586	1.12	-0.0991	0.587	1.4	0.921	1.98	1.27	0.588	0.0668	-0.265	0.413	-0.46	0.506	-0.541	0.184
ATCTCTAGGTAAAGTCCAGTGAAAGATCGATAGA	0.403	0.465	0.0712	-0.241	1.11	0.175	0.232	0.48	0.421	0.165	2.45	1.54	1.13	0.971	0.584	-0.13	0.187	-0.113	0.971	0.414
TCTGGTAGATCAACAGGAGGTTAAGAAAGATCGA	0.3	1.04	0.187	0.782	-0.582	1.24	-0.00962	1.19	2.17	1.82	0.912	0.0177	0.166	-0.137	0.335	0.736	-0.172	1.06	-0.145	0.269
CCTAGCAGGCCAGGGTCACTCCAGCATTTCGCTT	1.55	1.25	-0.465	1.65	-0.731	2.73	0.332	1.25	-0.559	0.667	0.422	1.18	-1.53	-1.63	1.15	2.12	-0.229	2.93	0.279	2.47
TCTGCTAGGTCAACGATGGTCAGCTAGTCTGCTA	3.29	2.53	-0.369	1.39	-0.445	3.44	2.46	2.9	1.75	2.53	3.64	4.26	-0.411	-0.961	0.415	1.42	-1.07	2.26	-1.08	4.06
ACTATAAGTTGAGACGAGGGCAACCGATAGGTTG	1.18	0.684	-0.161	0.115	-0.00417	0.691	1.01	0.487	0.313	0.578	0.251	0.388	0.373	-0.377	0.181	3.22	0.715	1.53	0.18	1.53
CCTCGGAGGCCAGAAGGTCAGAGCTGTCCGCTTT	1.46	1.39	-0.337	0.993	-0.99	1.97	-0.665	1.19	-0.826	0.521	-0.00859	-0.274	-1.71	-1.89	0.843	1.32	-0.625	2.12	-0.274	2.98
TCTTGTGGATCAAAGGTTAAGAAAGCCGAAGCCT	1.78	1.88	0.101	2.08	0.0498	4.58	7.94	7.64	7.24	8.31	1.84	3.48	0.81	-0.181	1.3	1.98	-0.205	2.8	0.693	1.82

From the supplement of paper PMC6555819
